# This is a sample that favours compounds with a hit; in the whole collection about 19% have one here.
# HT1080-NT tox – kills 2HG-producing HT-1080-NT fibrosarcoma cells. AID 686970. 360,000 tested, 1.6% active. HT-1080-NT fibrosarcoma viability, CellTiter-Glo ATP luminescence, 48 h. Potency, µM (highest dose often 46.1 µM), without a hit: at the highest dose activity, negative = less viability, hits mostly cytotoxic;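 note: NT is the 2HG producing partner of a matched IDH1 knockdown line; potency is the fitted concentration of half-maximal effect; 0% = DMSO-treated cells and -100% = media-only wells without cells; nearly all actives have a fitted effect of over 55% in size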
#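 Compounds were tested in concentration-response format on HT-1080-NT cells for 48 hours at 37 degrees C. Cell viability came from CellTiter-Glo luminescence; curves were classified by r2, response magnitude and activity.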
# IL1B secr inh – inflammasome signaling inhibition, IL-1 beta readout | THP-1 LPS/ATP IL-1B secretion, AlphaLISA, 16 h; hits give low values | activity change, % at 57.5 µM | AID 743279 | 360,000 tested, 4.7% active; in the data active = activity change below about -50%; inconclusive = mostly about -30% to -49%
#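 Secreted IL-1B measured by AlphaLISA bead assay after 16 h compound exposure of THP-1 cells; compounds (final up to 57.5 uM) added 1 h before LPS (250 ng/mL) and ATP (1.25 mM) stimulation; lower signal means less secretion.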
# HT1080 IDH1KD tx – HT-1080 IDH1 knockdown cell toxicity (counter line) | Potency, µM (doses to about 46.1 µM), for the others: at the highest dose activity, negative = toxicity, most hits filed as cytotoxic | 360,000 tested, 2% active | HT-1080 IDH1 knockdown viability, ATP luminescence, 48 h;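 note: potency is the fitted concentration of half-maximal effect; 0% = DMSO wells and -100% = cell-free medium wells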
#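 IDH1KD HT-1080 cells, 750/well, RPMI + 5% FBS; compound pinned after 2 h settling; 48 h, 37 °C; CellTiter-Glo luminescence; % activity normalised to DMSO and no-cell wells; curves fitted, classed by r2 and efficacy.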
# TDP1 cell CPT – DT40-hTDP1 cell growth loss with CPT; chicken DT40 Tdp1-/-;hTDP1 cells + 20 nM CPT, ATP luminescence, 48 h; Potency, µM (series often up to 46.2 µM), for inactives: at the highest dose activity change, negative = growth inhibition, hits mostly inhibitors; 420,000 tested, 12% active; AID 686979; note: potency is the fitted concentration of half-maximal effect; nearly all actives have a fitted effect of over 55% in size
#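 Cell growth measured by CellTiter-Glo luminescence after a minimum 48 h, 37 C compound exposure with 20 nM CPT in Tdp1-knockout DT40 cells stably expressing hTDP1, seeded 400/well; qHTS titration format.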
# TDP1 cell noCPT – qHTS for Inhibitors of human tyrosyl-DNA phosphodiesterase 1 (TDP1): qHTS in cells in absence of CPT. DT40 Tdp1-/- hTDP1 cells, no CPT, ATP luminescence, 48 h. 420,000 tested, 15% active. Potency, µM (titrated, usually from 46.2 µM), for the others: at the top dose activity change, negative = growth inhibition, most hits filed as inhibitors. AID 686978, 2013; note: potency is the fitted concentration of half-maximal effect; nearly all actives have a fitted effect of over 55% in size
#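 Stably hTDP1-transfected Tdp1-null chicken DT40 cells were treated with library compounds minus camptothecin and grown for at least 48 hr at 37 °C, after which cellular ATP was quantified by luminescence.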
# ELG1 DNA repair – blocks ELG1-dependent DNA repair in HEK293T cells; HEK293T ELG1-luciferase reporter, luminescence, 16 h; DNA damage induced by 5-fluorouridine; Potency, µM (titrated, usually from 46.1 µM), without a hit: top-dose activity change, negative = inhibition, hits mostly inhibitors; 330,000 tested, 2.3% active; AID 504467; note: potency is the fitted concentration of half-maximal effect; nearly all actives have a fitted effect of over 55% in size
#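 HEK293T cells expressing luciferase-tagged ELG1 (2,000/well) received 5-Fluorouridine plus compound or DMSO for 16 hr at 37 °C. Luciferase was read by ONE-Glo luminescence after 30 min at room temperature.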
# The depositor's hits bear a star; i = inactive; u = inconclusive; x = not tested or not shown; [ ] = remark or other dose. Unless noted, calls come from the whole dose curve; as a rule, active = well fitted curve in the direction sought with a large enough effect; inconclusive = small, poorly fitted or top-dose-only effect, or another doubt; inactive = no such curve, though single readings can be large; an effect the other way counts as inactive or inconclusive. Unless noted, % is set by controls: 0 for no effect and ±100 for the full control effect.
SMILES,HT1080-NT tox,IL1B secr inh,HT1080 IDH1KD tx,TDP1 cell CPT,TDP1 cell noCPT,ELG1 DNA repair
COc1cc2c(cc1OC)CN(Cc1ccc(C)cc1)CC2,-6.8%,-11.6,-2.4%,-15.9%,-28.4%,-13.1%
CC1(C(=O)NS(=O)(=O)c2ccc3c(c2)CCO3)CCN1C(=O)COc1ccc(Cl)cc1 (stereo not given),13.5%,4.2,22.4%,-1.8%,-20.8%,x
COc1ccccc1N1CCN(C(=O)c2cc(-c3ccc(F)cc3)on2)CC1,4.3%,3.3,16.2%,-5.6%,u,-9.4%
O=C(Cc1cccs1)NC1CC(=O)N(c2cccc(F)c2)C1 (stereo not given),x,x,x,-3.9%,-4.0%,x
O=c1oc(-c2ccccc2)nc2c1C1(CCCCC1)Cc1ccccc1-2,-6.7%,-4.5,-4.5%,-2.6%,-13.0%,1.4%
COC(=O)c1sc2cccc(F)c2c1S(=O)(=O)Nc1cc(OC)cc(OC)c1,x,x,x,6.3%,3.7%,x
COc1ccccc1N1CCN(CC(O)COc2ccc3c(c2)CCC3)CC1 (stereo not given),-26.8%,-64.2*,u,16.4µM*,u,u
NS(=O)(=O)c1ccc(CCNCC(=O)NCc2ccccc2Cl)cc1,-1.5%,-2.1,17.9%,0.6%,18.9%,-8.2%
CCCN1CNc2c(c(=O)[nH]c(=S)n2CCc2cccc(Cl)c2Cl)C1,-19.7%,x,-16.6%,u,10µM*,x
O=C(Nc1ccccc1Sc1ccccc1)c1cnn2c1NC(=C1CC1)C=C2C(F)F,x,x,x,15.8µM*,u,x
CCOC(=O)[C@H]1[C@H]2COc3ccc(Cl)cc3[C@@H]2N2C(=O)CN(Cc3ccc(Cl)cc3)C(=O)[C@@]12C,0.8%,-17.8,-20.8%,u,16.4µM*,u
Cc1cc(OCC(=O)N(Cc2ccc(N(C)C)cc2)CC2CCCO2)ccc1Cl (stereo not given),x,x,x,23.1µM*,-99.8%,x
Cc1ccc2c(c1)sc(C)[n+]2CCCS(=O)(=O)[O-],1.9%,-0.6,-1.7%,-0.7%,-6.2%,14.9%
Nc1nnnn1/N=C/c1cccc(OCc2ccccc2Cl)c1,-29.0%,25.2,-27.5%,25.9µM*,u,u
COc1cc(OC)cc(C2=Cc3ccccc3C(CC(C)=O)N2c2ccc(C#CC3(N)CCCCC3)cc2)c1 (stereo not given),14.6µM*,-18.9,13µM*,u,u,x
CC[C@]12c3[nH]c4ccc(OC)cc4c3CCN1C(=O)C(CC(=O)NCC13CC4CC(CC(C4)C1)C3)C[C@@H]2C(=O)N1CCN(C(=O)c2ccco2)CC1 (stereo not given in full),-29.2%,-54.8*,u,11.6µM*,8.2µM*,-24.5%
Cc1ccc(-c2c(C#N)c(N)nc3c2CCCCCC3)o1,4.1%,4.4,13.5%,5.2%,-18.1%,8.4%
C[C@H](NC(=O)[C@@H]1Cc2ccccc2CN1)C(=O)NCC1CCCO1 (stereo not given in full),4.7%,-2.0,17.1%,u,u,27.6%
COc1ccc(CN(C)CC(=O)Nc2cc3oc4ccccc4c3cc2OC)c(OC)c1,-1.6%,-10.8,-9.6%,13µM*,10.3µM*,u
C=CCn1c(SCc2ccccc2Cl)nnc1-c1sc2nc(C)cc(C)c2c1N,u,-11.9,11.7%,u,23.1µM*,20.6µM*
COc1cccc(-c2c(-c3ccccc3OC)ncn2Cc2cccc(-c3ccccc3)c2)c1,u,u,u,8.2µM*,11.6µM*,x
CC[C@]12c3[nH]c4ccc(Cl)cc4c3CCN1C(=O)[C@@H](CC(=O)NCc1ccco1)C[C@@H]2C(=O)N1CCN(C(=O)c2ccco2)CC1,0.1%,10.0,-1.7%,16.4µM*,20.6µM*,-13.8%
COc1cccc(CNCc2ccc(SC)cc2)c1OC,-1.8%,u,9.0%[9.24 µM],u,u,6.2%
Cc1cc(C)c2cc(CN(CCO)C(=O)NC3CCCCC3)c(=O)[nH]c2c1,-2.5%,-52.4*,-4.4%,6.0%,7.0%,-29.4%
CCN(CC)C(=O)[C@H]1C[C@H](CC(=O)NCC23CC4CC(CC(C4)C2)C3)C(=O)N2CCc3c([nH]c4ccc(Cl)cc34)[C@]12C,-1.2%,-68.5*,1.2%,16.4µM*,18.4µM*,u
SMILES,HT1080-NT tox,IL1B secr inh,HT1080 IDH1KD tx,TDP1 cell CPT,TDP1 cell noCPT,ELG1 DNA repair
CCNc1nc(N2CCCN(C)CC2)nc2cc(OC)c(OC)cc12,-24.6%,x,-23.2%,11.2µM*,11.2µM*,x
COCCNC(=O)C1(C)CCCN(CCC(=O)c2ccc(Br)cc2)C1 (stereo not given),u,-15.5,u,5.8µM*,7.31µM*,x
NC(=O)C1(N2CCCCC2)CCN(Cc2ccc(Br)cc2)CC1,9.3%,9.6,-2.3%,u,16.4µM*,u
O=C(COc1ccccc1F)Nc1ccc2nc(SCc3ccccc3)sc2c1,x,x,x,-26.4%,-19.6%,x
CCN1C(=O)c2ccccc2S(=O)c2ccc(C(=O)N3CCN(c4cc(Cl)ccc4C)CC3)cc21 (stereo not given),x,x,x,u,23.1µM*,x
CC1(C)CC(=O)C2=C(C1)N1C(=C(C#N)C2c2ccccc2Cl)N=C(N)c2ccccc21 (stereo not given),-21.8%,-7.7,-27.5%,u,u,-14.5%
O=C(CSc1nnc2ccccn12)Nc1ccccc1[N+](=O)[O-],6.0%,23.0,3.8%,-8.3%,-1.2%,x
CCC(=O)N1CCC1(C)C(=O)Nc1ccc2c(c1)CCN2C(C)=O (stereo not given),23.6%,-3.5,10.1%,1.9%,13.0%,x
Cc1ccc(C)c(N2CCN(C(=O)c3cnn(-c4ccccc4Cl)c3C3CCN(C(=O)OC(C)(C)C)CC3)CC2)c1,x,x,x,13µM*,13µM*,x
Cc1sc2ccccc2[n+]1CCCC[n+]1c(C)sc2ccccc21,x,x,x,4.47µM*,2.51µM*,x
CSc1ccc(CNCCCN(C)C)cc1,-2.9%,-54.3*,-22.6%,u,u,-18.2%
O=C(CSc1nnnn1-c1ccccc1)NC(=O)Cc1ccccc1,3.0%[9.24 µM],8.3,0.0%,1.1%,6.3%,-1.4%
COc1cccc(-n2c(=O)[nH]cc(C(=O)Nc3ccc4c(c3)OCCO4)c2=O)c1,0.9%,22.9,-1.5%,4.11µM*,-20.2%,5.7%
Nc1nnnn1/N=C/c1cccc(Oc2ccccc2)c1,1.8%,2.7,4.3%,-3.5%,-3.8%,u
